These results are taken from PubChem BioAssay (Tox21).

SMILES strings stand for the structures. Results filed as inconclusive are left out. Values without a mark were called inactive. Active and inactive are the calls of the source. The call rests on the fitted dose curve; in most records, active means well fitted curve in the direction sought with a large enough effect in the repeat runs; inconclusive means weak or mixed curves; inactive means no such curve, though single readings can be large; an effect the other way counts as inactive or inconclusive.

The target in test [1] is Cytochrome P450 2C19 (Homo sapiens) (UniProt P33261). Put plainly: Cytochrome P450 Family 2 Subfamily C Member 19 (CYP2C19) small molecule antagonists: luciferase reporter qHTS assay (AID 1671197). Further: nearly all actives have a fitted effect of over 65% in size. On activity change, negative = inhibition: series mostly up to about 120 µM. The essentials:
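CYP2C19 P450-Glo, 1536-well qHTS. Cpd + enzyme/proluciferin substrate 10 min RT; + NADPH regen, 37C 1 h; stop with luciferin detection reagent, 20 min RT, luminescence (RLU). Pos ctrl ketoconazole.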

Test [2] has as its target Cytochrome P450 2C9 (Homo sapiens) (UniProt P11712). Put plainly: Cytochrome P450 Family 2 Subfamily C Member 9 (CYP2C9) small molecule antagonists: luciferase reporter qHTS assay (AID 1671198). Further: nearly all actives have a fitted effect of over 50% in size. On activity change, negative = inhibition: series mostly up to about 120 µM. In short, it runs like this:
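CYP2C9 activity was measured with a P450-Glo proluciferin substrate. Enzyme–substrate mix was held with compound for 10 min at room temperature, then NADPH regeneration solution was added for 1 h at 37C. Luciferin product was read as luminescence.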
(In general: Reporter assays use an easily measured gene product as a stand-in for the process of interest.)

Test [3] deals with Cytochrome P450 1A2 (Homo sapiens) (UniProt P05177). The test can be described thus: Cytochrome P450 Family 1 Subfamily A Member 2 (CYP1A2) small molecule antagonists: luciferase reporter qHTS assay (AID 1671199). Further: nearly all actives have a fitted effect of over 50% in size. On activity change, negative = inhibition: series mostly up to about 120 µM. The essentials: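 Luminescence readout (relative luminescence units) after luciferin detection reagent, 20 min RT. Preceded by 1 h room-temperature CYP1A2 reaction with NADPH regeneration solution following 10 min compound preincubation with enzyme and proluciferin substrate. Furafylline positive control.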
Chain of Cytochrome P450 1A2 (Homo sapiens) (P05177 whole entry, looked up): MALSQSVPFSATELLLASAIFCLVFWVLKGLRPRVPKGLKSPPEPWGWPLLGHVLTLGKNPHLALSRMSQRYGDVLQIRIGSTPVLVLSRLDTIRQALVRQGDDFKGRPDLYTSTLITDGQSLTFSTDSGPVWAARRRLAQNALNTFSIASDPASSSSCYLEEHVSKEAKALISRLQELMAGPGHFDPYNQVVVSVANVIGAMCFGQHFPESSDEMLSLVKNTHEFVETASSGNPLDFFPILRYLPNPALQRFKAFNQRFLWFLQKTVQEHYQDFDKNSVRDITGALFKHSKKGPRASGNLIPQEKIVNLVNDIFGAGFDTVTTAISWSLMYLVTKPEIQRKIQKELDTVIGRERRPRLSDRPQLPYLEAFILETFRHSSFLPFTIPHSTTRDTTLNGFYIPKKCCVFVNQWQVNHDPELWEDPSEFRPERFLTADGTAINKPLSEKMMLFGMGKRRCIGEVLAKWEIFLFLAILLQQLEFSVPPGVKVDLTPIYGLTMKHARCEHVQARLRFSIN

Test [4] addresses Voltage-gated inwardly rectifying potassium channel KCNH2 (Homo sapiens) (UniProt Q12809). Put plainly: Human Ether-a-go-go-Related Gene (hERG) channel small molecule antagonists: fluorescence cell-based qHTS assay (AID 1671200). Further: nearly all actives have a fitted effect of over 50% in size.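 On activity change, negative = inhibition: hERG-expressing U2OS cells given a thallium stimulus after FluxOR II dye loading; series mostly up to about 77 µM.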 The essentials:
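Quantitative HTS in hERG-U2OS cells: thallium entry through the channel reports activity, read as continuous 480/540 nm fluorescence over 2 min after stimulus addition.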

In test [5] the target is Cytochrome P450 3A4 (Homo sapiens) (UniProt P08684). Put plainly: Cytochrome P450 Family 3 Subfamily A Member 4 (CYP3A4) small molecule antagonists: luciferase reporter qHTS assay (AID 1671201). Further: nearly all actives have a fitted effect of over 50% in size. On activity change, negative = inhibition: series mostly up to about 120 µM. In short, it runs like this:
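Inhibition of CYP3A4 is measured as loss of light: the enzyme converts a proluciferin substrate to luciferin, detected luminescently. Reaction ran 1 h at room temperature with NADPH regeneration after a 10 min compound preincubation.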
On the % scale 0 is the no-effect control and ±100 the full control effect; potency means the concentration at half of the fitted maximal effect.

Chain of Voltage-gated inwardly rectifying potassium channel KCNH2 (Homo sapiens) (Q12809 whole entry, looked up): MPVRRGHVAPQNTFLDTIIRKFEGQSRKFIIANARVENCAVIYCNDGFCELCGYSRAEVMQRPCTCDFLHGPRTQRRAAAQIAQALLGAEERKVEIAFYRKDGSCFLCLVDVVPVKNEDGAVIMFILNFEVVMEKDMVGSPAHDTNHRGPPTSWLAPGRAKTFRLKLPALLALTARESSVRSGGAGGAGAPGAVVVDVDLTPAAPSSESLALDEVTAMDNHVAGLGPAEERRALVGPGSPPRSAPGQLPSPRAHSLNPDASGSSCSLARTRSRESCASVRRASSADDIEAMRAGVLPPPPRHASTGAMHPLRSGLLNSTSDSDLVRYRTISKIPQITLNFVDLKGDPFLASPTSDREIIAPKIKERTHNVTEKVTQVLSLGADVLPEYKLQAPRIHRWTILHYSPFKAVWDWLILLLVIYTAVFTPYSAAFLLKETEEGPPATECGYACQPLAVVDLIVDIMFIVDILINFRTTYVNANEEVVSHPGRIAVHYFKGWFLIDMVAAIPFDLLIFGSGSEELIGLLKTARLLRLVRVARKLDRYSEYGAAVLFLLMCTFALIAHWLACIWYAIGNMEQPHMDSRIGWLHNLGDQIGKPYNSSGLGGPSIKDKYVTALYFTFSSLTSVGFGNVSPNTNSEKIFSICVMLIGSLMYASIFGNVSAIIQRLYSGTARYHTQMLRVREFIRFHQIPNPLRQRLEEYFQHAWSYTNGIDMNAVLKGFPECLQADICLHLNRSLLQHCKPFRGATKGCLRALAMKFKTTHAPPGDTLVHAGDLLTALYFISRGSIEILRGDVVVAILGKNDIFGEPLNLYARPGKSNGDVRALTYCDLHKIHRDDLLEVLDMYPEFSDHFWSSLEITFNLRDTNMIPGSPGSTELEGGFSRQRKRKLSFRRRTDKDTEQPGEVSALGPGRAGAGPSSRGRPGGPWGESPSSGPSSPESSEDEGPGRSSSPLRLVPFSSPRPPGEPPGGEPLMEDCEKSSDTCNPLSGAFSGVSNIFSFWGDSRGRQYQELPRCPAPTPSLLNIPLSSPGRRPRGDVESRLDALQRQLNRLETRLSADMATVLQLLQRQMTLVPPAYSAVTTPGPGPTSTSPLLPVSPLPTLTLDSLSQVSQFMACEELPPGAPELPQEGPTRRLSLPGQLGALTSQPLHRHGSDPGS
Chain of Cytochrome P450 2C9 (Homo sapiens) (P11712 whole entry, looked up): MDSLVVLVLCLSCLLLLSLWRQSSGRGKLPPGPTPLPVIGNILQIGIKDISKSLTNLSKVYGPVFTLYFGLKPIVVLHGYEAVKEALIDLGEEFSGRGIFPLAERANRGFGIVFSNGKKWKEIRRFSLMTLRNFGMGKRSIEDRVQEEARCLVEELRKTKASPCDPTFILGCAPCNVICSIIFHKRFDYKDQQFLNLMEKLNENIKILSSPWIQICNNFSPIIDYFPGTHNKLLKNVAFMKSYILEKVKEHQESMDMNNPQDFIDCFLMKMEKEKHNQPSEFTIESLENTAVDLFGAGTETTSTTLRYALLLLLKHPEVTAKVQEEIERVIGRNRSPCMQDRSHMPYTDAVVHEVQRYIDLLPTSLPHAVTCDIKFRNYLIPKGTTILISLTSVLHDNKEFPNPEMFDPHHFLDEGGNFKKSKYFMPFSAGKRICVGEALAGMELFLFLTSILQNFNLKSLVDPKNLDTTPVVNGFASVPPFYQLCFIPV
Chain of Cytochrome P450 2C19 (Homo sapiens) (P33261 whole entry, looked up): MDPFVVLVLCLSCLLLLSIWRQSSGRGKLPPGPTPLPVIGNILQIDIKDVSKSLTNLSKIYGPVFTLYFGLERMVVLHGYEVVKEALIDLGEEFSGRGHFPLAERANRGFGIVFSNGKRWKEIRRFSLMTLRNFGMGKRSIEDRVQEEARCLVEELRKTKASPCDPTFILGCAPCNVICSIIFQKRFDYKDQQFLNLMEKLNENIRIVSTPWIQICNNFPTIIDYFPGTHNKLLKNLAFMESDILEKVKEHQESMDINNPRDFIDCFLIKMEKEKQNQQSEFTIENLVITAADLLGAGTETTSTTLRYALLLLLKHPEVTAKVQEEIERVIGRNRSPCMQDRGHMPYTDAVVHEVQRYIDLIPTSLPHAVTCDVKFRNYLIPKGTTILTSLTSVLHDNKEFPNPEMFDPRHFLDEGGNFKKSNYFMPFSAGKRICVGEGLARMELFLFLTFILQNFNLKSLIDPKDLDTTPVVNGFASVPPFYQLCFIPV
Chain of Cytochrome P450 3A4 (Homo sapiens) (P08684 whole entry, looked up): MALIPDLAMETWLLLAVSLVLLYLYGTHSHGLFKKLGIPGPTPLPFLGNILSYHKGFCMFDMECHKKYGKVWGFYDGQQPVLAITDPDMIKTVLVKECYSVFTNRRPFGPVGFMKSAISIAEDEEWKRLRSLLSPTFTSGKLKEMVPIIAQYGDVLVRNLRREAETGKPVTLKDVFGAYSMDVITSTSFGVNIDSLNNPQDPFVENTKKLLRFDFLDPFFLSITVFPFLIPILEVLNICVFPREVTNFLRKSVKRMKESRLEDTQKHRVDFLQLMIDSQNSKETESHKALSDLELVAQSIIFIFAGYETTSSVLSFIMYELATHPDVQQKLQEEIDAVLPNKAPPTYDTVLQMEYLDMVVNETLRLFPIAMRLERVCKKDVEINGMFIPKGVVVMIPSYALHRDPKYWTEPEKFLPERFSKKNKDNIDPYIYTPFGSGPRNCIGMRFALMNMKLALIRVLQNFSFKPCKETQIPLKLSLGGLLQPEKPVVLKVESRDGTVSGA

With `CCc1cc(C2=C(C(=O)O)N(c3ccccc3C(F)(F)F)S(=O)(=O)c3ccccc32)cc2c1OCO2`, the Potency in test [1] is 78.7 µM (active); in test [2] it was 11.1 µM (active); in test [5] it was 2.79 µM (active). For the same molecule, the Potency entry in test [3] and in test [4] was “inactive” each time.
`Cc1cccc(C)c1OCC(=O)N[C@@H](Cc1ccccc1)[C@@H](O)C[C@H](Cc1ccccc1)NC(=O)[C@H](C(C)C)N1CCCNC1=O`: the Potency in test [1] is 21.9 µM (active); in test [2], 13.8 µM (active). Further, the Potency result in test [3] is “inactive”.
As for `S=C([S-])NCCNC(=S)[S-].[Mn+2]`, the Potency in test [1] is 17.8 µM (active); in test [2], 11.2 µM (active); in test [3], 25.2 µM (active). In test [4], the Potency entry was “inactive”.
Taken in the same sequence, the figures for `COc1cc(Cl)ccc1Oc1ccc(Cl)cc1Cl` were 1.23 µM (active), 19.5 µM (active), 12.3 µM (active) and “inactive”.
Taken in the same sequence, the figures for `Clc1ccc(Cn2c(CN3CCCC3)nc3ccccc32)cc1` were 0.776 µM (active), 15.5 µM (active), 18.2 µM (active) and 1.34 µM (active).
Taken in the same sequence, the figures for `CCCCC1=NC2(CCCC2)C(=O)N1Cc1ccc(-c2ccccc2-c2nn[nH]n2)cc1` were “inactive”, 17.4 µM (active), “inactive” and “inactive”.
As for `CCCCc1nc2cccnc2n1Cc1ccc(-c2ccccc2-c2nnn[nH]2)cc1`, the Potency entry in test [1] and in test [4] was “inactive” throughout. In addition, the Potency in test [2] was 0.356 µM (active); in test [3], 44.8 µM (active).
Take `C1CCCNCCC1`: the Potency result in test [1], in test [2], in test [3], in test [4] and in test [5] was “inactive” throughout.
Consider `NCC(=O)CCC(=O)O`, for which the Potency result in test [1], in test [2], in test [3], in test [4] and in test [5] was “inactive” throughout.
In the case of `CCCCCCOC(=O)NC(=N)c1ccc(NCc2nc3cc(C(=O)N(CCC(=O)OCC)c4ccccn4)ccc3n2C)cc1`, the Potency was 2.19 µM (active) in test [1] and 3.09 µM (active) in test [2]. Moreover, the Potency entry in test [3] was “inactive”.
`Cc1c(N)cccc1[N+](=O)[O-]`: the Potency result in test [1], in test [2] and in test [4] was “inactive” in each case. In addition, the Potency in test [3] was 32.2 µM (active).
Consider `CNCCCN1c2ccccc2CCc2ccccc21`, for which the Potency result in test [1], in test [2] and in test [3] was “inactive” throughout.
`c1ccc(CNCCNCc2ccccc2)cc1`: the Potency in test [1] was 7.76 µM (active). In addition, in test [2], the Potency entry was “inactive”.
For the molecule `CN1CCC(=C2c3ccccc3Sc3ccccc32)CC1`, the results for the Potency in test [1] and in test [4] were 38.9 µM (active) and 12 µM (active), respectively. Moreover, the Potency entry in test [2] and in test [3] was “inactive” throughout.
Consider `OCCN1CCN(CCCN2c3ccccc3C=Cc3ccccc32)CC1`, for which the Potency entry in test [1], in test [2] and in test [3] was “inactive” each time.
`O=S(=O)(Oc1ccc(Cl)cc1)c1ccccc1`: the Potency is 0.894 µM (active) in test [1], 31.7 µM (active) in test [2] and 5.64 µM (active) in test [3]. Moreover, the Potency result in test [4] and in test [5] was “inactive” throughout.
With `C=C1C(=C/C=C2\CCC[C@]3(C)[C@@H]([C@H](C)/C=C/[C@@H](O)C4CC4)CC[C@@H]23)C[C@@H](O)C[C@@H]1O`, the Potency in test [1] is 7.76 µM (active); in test [2], 15.5 µM (active). Moreover, the Potency result in test [3], in test [4] and in test [5] was “inactive” throughout.
Take `COc1cc2c(cc1OC)C(C(C(=O)N(CCc1ccc(OC)c(OC)c1OC)CCc1ccc(OC)c(OC)c1OC)c1ccccc1)=NCC2` (stereo unspecified): the Potency in test [1] was 12.3 µM (active); in test [2], 11 µM (active). In addition, the Potency entry in test [3] is “inactive”.
`COc1ccc2cccc(CCNC(C)=O)c2c1`: the Potency in test [1] was 34.7 µM (active); in test [2], 15.5 µM (active); in test [3], 4.9 µM (active). The Potency result in test [4] is “inactive”.
Turning to `CCCCC/C=C\C/C=C\CCCCCCCC(=O)NC(C)c1ccccc1` (stereo unspecified), the Potency in test [1] is 4.9 µM (active); in test [2] it was 2.45 µM (active). Also, in test [3], the Potency entry is “inactive”.
With `COc1cc2nc(Cl)nc(N)c2cc1OC`, the Potency result in test [1], in test [2] and in test [4] was “inactive” throughout. Further, in test [3], the Potency was 2.75 µM (active).
`Cc1nn(C)c(Oc2ccccc2)c1/C=N/OCc1ccc(C(=O)OC(C)(C)C)cc1`: the Potency in test [1] is 2 µM (active); in test [2] it was 2.83 µM (active).
In the case of `O=C1[C@H]2CCCC[C@H]2C(=O)N1CCCCN1CCN(c2nsc3ccccc23)CC1`, the Potency result in test [1], in test [2] and in test [3] was “inactive” in each case. For the same molecule, the Potency in test [4] was 8.49 µM (active).
As to `COc1ccnc(CS(=O)c2nc3ccc(OC(F)F)cc3[nH]2)c1OC` (stereo unspecified), the figures for the Potency in test [1], in test [2] and in test [3] were 13.8 µM (active), 34.7 µM (active) and 17.4 µM (active), respectively.
`C=CCOc1ccccc1OCC(O)CNC(C)C` (stereo unspecified): the Potency entry in test [1], in test [2], in test [4] and in test [5] was “inactive” throughout. Besides, in test [3], the Potency is 10.2 µM (active).
Regarding `O=C(O)C1(C(=O)O)CCC1.[NH2-].[NH2-].[Pt+2]`, the Potency is 21.9 µM (active) in test [1], 8.71 µM (active) in test [2] and 13.8 µM (active) in test [3]. Also, the Potency result in test [4] and in test [5] was “inactive” throughout.
For `CCN(CC)c1ccc(C(=C2C=CC(=[N+](CC)CC)C=C2)c2cc(S(=O)(=O)O)ccc2S(=O)(=O)[O-])cc1`, the Potency is 12.3 µM (active) in test [1], 15.5 µM (active) in test [2] and 17.4 µM (active) in test [3]. Besides, the Potency entry in test [4] is “inactive”.
As for `C[C@@H]1C[C@H]2[C@@H]3CCC4=CC(=O)C=C[C@]4(C)[C@@]3(F)[C@@H](O)C[C@]2(C)[C@@]1(O)C(=O)COC(=O)c1ccncc1`, the Potency is 17.4 µM (active) in test [1] and 7.76 µM (active) in test [2]. Also, the Potency entry in test [3] and in test [4] was “inactive” in each case.
Turning to `Cc1[nH]c(C)c(Cl)c(=O)c1Cl`, the Potency result in test [1] and in test [3] was “inactive” throughout. The activity change, negative = inhibition in test [2] is 23.2% [at 23.6 µM]; in test [4], -0.502% [at 15.8 µM]; in test [5], 19.3% [at 23.6 µM].
As for `O=C(Cl)c1cc(C(=O)Cl)cc(C(=O)Cl)c1`, in test [1], the Potency entry was “inactive”. Further, the results for the Potency in test [2] and in test [3] were 28.3 µM (active) and 39.9 µM (active), respectively.
Turning to `COC(=O)C1=C(C)NC(COC(N)=O)=C(C(=O)OC(C)C)C1c1cccc(Cl)c1Cl` (stereo unspecified), the Potency in test [1] was 15.5 µM (active); in test [2], 8.71 µM (active).
Turning to `O[C@@H](COc1cccc2ncccc12)CN1CCN(C2c3ccccc3[C@@H]3[C@H](c4ccccc42)C3(F)F)CC1` (stereo partly specified), the Potency was 21.9 µM (active) in test [1], 11 µM (active) in test [2] and 15.5 µM (active) in test [3].
On to `NC(N)=NCCC[C@H](N)C(=O)O`, for which the activity change, negative = inhibition in test [1] was 24.2% [at 10.5 µM]; in test [2] it was 10.6% [at 10.5 µM]; in test [3] it was 1.33% [at 10.5 µM]; in test [4], 5.88% [at 6.97 µM]; in test [5] it was 0.752% [at 10.5 µM].
